A selection follows.
aSyn UTR act = Activators via SNCA 5'UTR binding, MLPCN. alpha-synuclein 5'UTR reporter, activators screen. activity score, % (tested at 7.5 µM), hits read low. 300,000 compounds, 7.1% hits. AID 1814; in the data active = activity score below about -60%
Active calls of the source: *.

SMILES	aSyn UTR act
COc1ccc(C(=O)Nc2nc3ccccc3s2)c(OC)c1	79
COc1ccccc1NC(=O)COc1ccc2c(c1)OCO2	-76*
Cn1nccc1C(=O)OCC(=O)Nc1nc(-c2ccccc2)cs1	-126*
Cc1ccc(-c2nnc(Cc3ccc(Cl)cc3)o2)cc1	-85*
Cc1ccc2c(c1)=C(c1sc(N(C)c3ccc(O)cc3)nc1O)C(=O)N=2	-68*
O=C(O)c1ccc(N/N=C/c2ccc3c(c2)OCO3)cc1	94
Cc1ccc2nc(N(CCCN(C)C)C(=O)c3ccc(S(=O)(=O)N4CCc5ccccc5C4)cc3)sc2c1	88
O=[N+]([O-])c1cc([N+](=O)[O-])c2c(=Nc3ccccc3)n(-c3ccccc3)n(O)c2c1	-77*
O=C(Nc1cccc(C(F)(F)F)c1)Oc1ccc(Cl)c2cccnc12	75
Clc1ccc(-c2nnc(SCc3ccon3)o2)c(Cl)c1	-69*
O=C(Nc1ccc2nc(-c3cccnc3)[nH]c2c1)C1CCCCC1	-72*
CC(=O)c1ccc(Nc2nc(-c3cccnc3)cs2)cc1	-130*
COc1ccc(C(=O)N=C2CCC(C#N)=C3c4cc(OC)c(OC)cc4CCN23)cc1	55
COc1ccccc1C(=O)N/N=C/c1cnc2ccccc2n1	-102*
COc1ccc(S(=O)(=O)N2CCN(C(=O)c3ccc([N+](=O)[O-])o3)CC2)cc1	-78*
Cc1cc(N)ccc1N=Nc1c(C)n(C)n(-c2ccccc2)c1=O	-73*
COc1ccccc1OCCNC(=O)c1ccc2c(c1)OCCO2	-68*
OC1c2cc(Br)ccc2N=C2CCCN21 (stereo not given)	-88*
Nc1ccc(SC(F)(F)F)cc1	-70*
c1cncc(CSc2ccc(-c3cccs3)nn2)c1	-110*
Cc1ccccc1-c1noc(-c2ccc(O)cc2)n1	-226*
CCCc1cc(C(=O)Nc2cc(Cl)ccc2O)no1	-162*
CCOc1ccccc1C(=O)Nc1c[nH]c(=O)[nH]c1=O	62
CCOC(=O)/C(C#N)=C/c1c(N2CCN(c3ccccc3)CC2)nc2ccccn2c1=O	-62*
COc1ccc(C(=O)c2oc3ccccc3c2N)cc1	-179*
SMILES	aSyn UTR act
COc1ccccc1-c1noc(-c2ccncc2)n1	-74*
Cc1ccccc1OCCN1C(=O)c2ccccc2C1=O	-93*
CCOC(=O)N/N=C/C=C/c1ccccc1[N+](=O)[O-]	-75*
CC(C)c1ccc(CNc2c([N+](=O)[O-])c(=O)oc3ccccc23)cc1	-71*
Cn1c(-c2ccc(Cl)cc2)cnc1N	-126*
COc1ccc(/C(N)=N/OC(=O)Cc2cccs2)cc1	-129*
CCOc1ccccc1C1CC(=O)Nc2cc3c(cc21)OCO3 (stereo not given)	66
COC(=O)c1ccccc1NC(=O)c1ccc2c(c1)OCCCO2	-85*
O=C(O)c1cccc(N/N=C/C2=C(Cl)c3cc(Cl)ccc3SC2)c1	-103*
CC1Oc2ccccc2C=C1/C=C1/SC(N2CCOCC2)=NC1=O (stereo not given)	-108*
COc1cccc(NC(=O)NCc2ccccc2Cl)c1	-73*
Nc1[nH]c(N=NC(=O)c2ccccc2O)c2ccccc12	-150*
CN(Cc1nc(-c2cccs2)no1)CC(O)c1ccccc1 (stereo not given)	-62*
Cc1cc2c(C)cc(=O)[nH]c2cc1NC(=O)CCl	-70*
CCCCCOc1ccc(NC(=O)C(=O)NCCCn2ccnc2)cc1	63
COc1ccc(NC(=O)C2CCCN(c3ncccn3)C2)cc1 (stereo not given)	-75*
O=C1NC2(CCCCC2)C(=O)N1/N=C/c1ccccc1Br	-81*
Cc1ccccc1COc1ccc(/C=C(\C#N)C(N)=O)cc1	-105*
Clc1cccc(N/N=C(\Cc2nc3ccccc3[nH]2)c2ccccc2)c1	-102*
COc1ccc(C2CC(=O)c3sc(NC(C)=O)nc3C2)cc1 (stereo not given)	-75*
Cn1cccc1C(=O)OCC(=O)Nc1ccc2c(c1)OCO2	-101*
COc1ccc(NC(=O)c2cc(C3CC3)on2)c(OC)c1	-200*
CCCCOc1ccc(-c2cnc3ccccc3n2)cc1	101
CCOc1ccc2nc(SCc3ccc(F)cc3)sc2c1	-68*
Cc1c(Cl)c([N+](=O)[O-])nn1CCCC(=O)NCCc1ccccc1	-64*
SMILES	aSyn UTR act
Cc1cc(NC(=O)CSc2nc3ccccc3cc2C#N)no1	-158*
CC1CCCN(C(=O)COc2ccc3c(c2)OCO3)C1 (stereo not given)	-69*
O=C(Nc1nnc(CCN2CCOCC2)s1)c1ccccc1	-67*
Fc1ccccc1CSc1nc2ncc(Br)cc2[nH]1	-127*
CCCOc1ncnc2c1[nH]c1ccc(OC)cc12	-130*
Cc1ccc(-c2ocnc2C(=O)Nc2nc(C)cs2)cc1	-91*
COc1ccc(C2=NN(S(C)(=O)=O)C(c3cccs3)C2)cc1OC (stereo not given)	-115*
COc1ccccc1/C=N/NC(=O)c1nnn(-c2nonc2N)c1-c1cccs1	-80*
O=C(Nc1nc2ccc(Cl)cc2s1)C1CC1	-150*
C=CCc1ccc(OCc2ccc(C(=O)O)o2)c(OC)c1	-121*
COc1ccc(C2Nc3ccccc3C(=O)N2c2ccc(C)cc2)cc1COc1ccccn1 (stereo not given)	-97*
O=C(Cn1cc(C(F)(F)F)cc(Cl)c1=O)NCc1ccccc1	-113*
COc1ccc(NC(=O)COc2ccccc2)c(OC)c1	-115*
Cc1cc(N2CCN(C)CC2)nc2ccc(NC(=S)N3CCCCC3)cc12	-85*
C/C(=N\Nc1nc2ccccc2[nH]1)c1ccc2c(c1)OCCO2	-88*
CCCn1c(Sc2nnnn2-c2ccccc2)n[nH]c1=O	-98*
Cc1ccc(NC(=O)c2cc(C)no2)cc1	-75*
CCNc1nc(Oc2ccc(C#N)cc2)cc(C(F)(F)F)n1	59
CCc1cc(C(=O)NNC(=S)Nc2cccc(C)c2)cs1	-130*
CC(c1ccccc1)c1nnc(NC(=O)c2ccc3c(c2)OCO3)s1 (stereo not given)	-139*
CC(=O)Oc1ccccc1/C=C/c1ccc2ccccc2[n+]1C	-62*
Cn1c(/C=N/Nc2nc3ccccc3[nH]2)nc2ccccc21	-188*
CC(C)n1c(/C=C/[C@@H](O)C[C@@H](O)CC(=O)O)c(-c2ccc(F)cc2)c2ccccc21	64
Cc1nc2c(-c3ccc(F)cc3)cnn2c2c1CCC2	-87*
CCn1c(C)c(/C=N/Nc2nc3ccccc3s2)c2ccccc21	-170*
SMILES	aSyn UTR act
CCc1c(C(=O)N/N=C/c2ccc(OCc3ccc(F)cc3)c(OC)c2)nnn1-c1nonc1N	-128*
COc1ccc2sc(NC(C)=O)nc2c1	-119*
Cc1ccc2nc(-c3ccc(NC(=O)CN4C(=O)c5ccccc5C4=O)cc3)sc2c1	-200*
c1ccc(-c2n[nH]c(-c3ccccn3)n2)cc1	-114*
CCOc1ccc(NC(=O)c2cccnc2C(=O)O)cc1	-109*
O=C1S/C(=C\c2cccs2)C(=O)N1c1ccc(O)cc1	-133*
COc1cccc(NC(=O)C(=O)NCCc2ccc(F)cc2)c1	-109*
O=C(c1ccccc1)N1CCN2C(=O)c3ccccc3C12c1ccc(Cl)cc1 (stereo not given)	-72*
CCN(CC)C(=O)N1c2ccccc2C=Cc2ccccc21	-101*
CN(C)S(=O)(=O)c1cccc(-c2nnc(-c3ccccc3)o2)c1	-113*
N/C(Cc1ccc(Cl)cc1Cl)=N\OC(=O)c1ccccc1F	-72*
O=C(CSc1ncn[nH]1)Nc1nc(-c2ccccc2)ns1	-63*
CC(C)c1ccc(CNNC(=O)c2ccccc2)cc1	-105*
O=C(Nc1ccc(OCc2ccccc2Cl)cc1)c1cccnc1	90
Cc1cc(=O)oc2cc(NC(=O)CCOc3ccccc3)ccc12	-82*
